Source: PubChem BioAssay (NCATS)
Results filed as inconclusive are left out. Entries that show only a call come without a potency. Calls of active or inactive are those of the source. Calls follow the shape of the full dose curve.

Assay: Primary qHTS for inhibitors of MERS-S pseudo-typed particle cell entry (AID 1479149); also: nearly all actives have a fitted effect of over 60% in size
Settings: MERS-S pseudotyped particle entry, luciferase; series mostly up to 57.1 µM

Compound	Potency
CCCC(=O)O[C@]1(C(=O)CO)CC[C@H]2[C@@H]3CCC4=CC(=O)CC[C@]4(C)[C@H]3[C@@H](O)C[C@@]21C	inactive
CCO/C([O-])=N/c1c[n+](N2CCOCC2)no1	inactive
O=C(O)C(S)C(S)C(=O)O (stereo unspecified)	inactive
Oc1cccc(O)c1	inactive
S=c1nc[nH]c2nc[nH]c12	inactive
Cc1c(F)c(N2CCNC(C)C2)cc2c1c(=O)c(C(=O)O)cn2C1CC1 (stereo unspecified)	inactive
CC1CCc2c(N3CCC(O)CC3)c(F)cc3c(=O)c(C(=O)O)cn1c23 (stereo unspecified)	inactive
C=CC(N)CCC(=O)O (stereo unspecified)	inactive
NS(=O)(=O)c1cc2c(cc1Cl)NC(CC1CCCC1)NS2(=O)=O (stereo unspecified)	inactive
COc1cc2c(Nc3ccc(Br)cc3F)ncnc2cc1OCC1CCN(C)CC1	inactive
Nc1c(I)cc(I)c(C(=O)N(CCC(=O)O)c2ccccc2)c1I	inactive
CN1C[C@H](C(=O)N[C@]2(C)O[C@@]3(O)[C@@H]4CCCN4C(=O)[C@H](Cc4ccccc4)N3C2=O)C=C2c3cccc4[nH]cc(c34)C[C@H]21	inactive
CCCCCCCCCCCCCCCC(=O)OC(C)C	inactive
c1ccc(-c2nc[nH]c2-c2ccccc2)cc1	inactive
Nc1nc2ccc(OC(F)(F)F)cc2s1	inactive
O=c1[nH]c(=O)n([C@H]2CCCO2)cc1F	inactive
CC(CN(C)C)C(C)(O)Cc1ccc(Cl)cc1 (stereo unspecified)	inactive
CCCCCCCCCCCCCCCCCC(=O)OCC(O)CO (stereo unspecified)	inactive
c1ccc2c(CC3=NCCN3)cccc2c1	inactive

Compound	Potency
CCCC(=O)O[C@]1(C(=O)COC(=O)CC)CC[C@H]2[C@@H]3CCC4=CC(=O)CC[C@]4(C)[C@H]3[C@@H](O)C[C@@]21C	inactive
CC(=O)OCC(=O)[C@@]1(O)[C@H](OC(C)=O)C[C@H]2[C@@H]3CCC4=CC(=O)C=C[C@]4(C)[C@@]3(F)[C@@H](O)C[C@@]21C	inactive
CCCC(=O)OCOC(=O)C1=C(C)NC(C)=C(C(=O)OC)C1c1cccc(Cl)c1Cl (stereo unspecified)	inactive
O=C1O[C@H](CO)[C@@H](O)[C@H](O)[C@H]1O	inactive
CC(=O)Nc1ccc(OC(=O)c2ccccc2OC(C)=O)cc1	inactive
CCN(CC)CCNC(=O)c1cc(S(C)(=O)=O)ccc1OC	inactive
O=P(O)(O)C(O)(Cn1ccnc1)P(=O)(O)O	inactive
CN1CCC[C@@H]1c1cccnc1	inactive
CNC(=O)c1c(I)c(NC(C)=O)c(I)c(C(=O)O)c1I	inactive
COC(=O)c1cc(Cl)ccc1NS(=O)(=O)C(F)(F)F	inactive
CC(C(=O)O)c1ccc2c(c1)[nH]c1ccc(Cl)cc12 (stereo unspecified)	inactive
COc1c2occc2cc2ccc(=O)oc12	inactive
CCOc1cc(CC(=O)N[C@@H](CC(C)C)c2ccccc2N2CCCCC2)ccc1C(=O)O	inactive
CCOC(=O)c1ccc(N)cc1	inactive
CCCCCCCCCCCCSCCOCCO	inactive
CS(=O)(=O)c1ccc([C@@H](O)[C@@H](CF)NC(=O)C(Cl)Cl)cc1	inactive
CCCCC(CC)COC(=O)c1ccccc1O (stereo unspecified)	inactive
CC1(C)O[C@H]2CC(=O)OC[C@]23[C@H]2CC[C@@]4(C)[C@H](c5ccoc5)OC(=O)[C@H]5O[C@]54[C@]2(C)C(=O)C[C@@H]13	inactive
C#C[C@]1(O)CC[C@H]2[C@@H]3CCc4cc(OC5CCCC5)ccc4[C@H]3CC[C@@]21C	inactive

Assay: Primary qHTS for Vero E6 cytotoxicity: counterscreen for inhibitors of SARS-S pseudo-typed particle cell entry (AID 1479150)
Settings: cell viability; series mostly up to 57.1 µM

Compound	Potency
CCCC(=O)O[C@]1(C(=O)CO)CC[C@H]2[C@@H]3CCC4=CC(=O)CC[C@]4(C)[C@H]3[C@@H](O)C[C@@]21C	inactive
CCO/C([O-])=N/c1c[n+](N2CCOCC2)no1	inactive
O=C(O)C(S)C(S)C(=O)O (stereo unspecified)	inactive
Oc1cccc(O)c1	inactive
S=c1nc[nH]c2nc[nH]c12	inactive
Cc1c(F)c(N2CCNC(C)C2)cc2c1c(=O)c(C(=O)O)cn2C1CC1 (stereo unspecified)	inactive
CC1CCc2c(N3CCC(O)CC3)c(F)cc3c(=O)c(C(=O)O)cn1c23 (stereo unspecified)	inactive
C=CC(N)CCC(=O)O (stereo unspecified)	inactive
NS(=O)(=O)c1cc2c(cc1Cl)NC(CC1CCCC1)NS2(=O)=O (stereo unspecified)	inactive
COc1cc2c(Nc3ccc(Br)cc3F)ncnc2cc1OCC1CCN(C)CC1	inactive
Nc1c(I)cc(I)c(C(=O)N(CCC(=O)O)c2ccccc2)c1I	inactive
CN1C[C@H](C(=O)N[C@]2(C)O[C@@]3(O)[C@@H]4CCCN4C(=O)[C@H](Cc4ccccc4)N3C2=O)C=C2c3cccc4[nH]cc(c34)C[C@H]21	inactive
CCCCCCCCCCCCCCCC(=O)OC(C)C	inactive
c1ccc(-c2nc[nH]c2-c2ccccc2)cc1	inactive
Nc1nc2ccc(OC(F)(F)F)cc2s1	inactive
O=c1[nH]c(=O)n([C@H]2CCCO2)cc1F	inactive
CC(CN(C)C)C(C)(O)Cc1ccc(Cl)cc1 (stereo unspecified)	inactive
CCCCCCCCCCCCCCCCCC(=O)OCC(O)CO (stereo unspecified)	inactive
c1ccc2c(CC3=NCCN3)cccc2c1	inactive

Compound	Potency
CCCC(=O)O[C@]1(C(=O)COC(=O)CC)CC[C@H]2[C@@H]3CCC4=CC(=O)CC[C@]4(C)[C@H]3[C@@H](O)C[C@@]21C	inactive
CC(=O)OCC(=O)[C@@]1(O)[C@H](OC(C)=O)C[C@H]2[C@@H]3CCC4=CC(=O)C=C[C@]4(C)[C@@]3(F)[C@@H](O)C[C@@]21C	inactive
CCCC(=O)OCOC(=O)C1=C(C)NC(C)=C(C(=O)OC)C1c1cccc(Cl)c1Cl (stereo unspecified)	inactive
O=C1O[C@H](CO)[C@@H](O)[C@H](O)[C@H]1O	inactive
CC(=O)Nc1ccc(OC(=O)c2ccccc2OC(C)=O)cc1	inactive
CCN(CC)CCNC(=O)c1cc(S(C)(=O)=O)ccc1OC	inactive
O=P(O)(O)C(O)(Cn1ccnc1)P(=O)(O)O	inactive
CN1CCC[C@@H]1c1cccnc1	inactive
CNC(=O)c1c(I)c(NC(C)=O)c(I)c(C(=O)O)c1I	inactive
COC(=O)c1cc(Cl)ccc1NS(=O)(=O)C(F)(F)F	inactive
CC(C(=O)O)c1ccc2c(c1)[nH]c1ccc(Cl)cc12 (stereo unspecified)	inactive
COc1c2occc2cc2ccc(=O)oc12	inactive
CCOc1cc(CC(=O)N[C@@H](CC(C)C)c2ccccc2N2CCCCC2)ccc1C(=O)O	inactive
CCOC(=O)c1ccc(N)cc1	inactive
CCCCCCCCCCCCSCCOCCO	inactive
CS(=O)(=O)c1ccc([C@@H](O)[C@@H](CF)NC(=O)C(Cl)Cl)cc1	inactive
CCCCC(CC)COC(=O)c1ccccc1O (stereo unspecified)	inactive
CC1(C)O[C@H]2CC(=O)OC[C@]23[C@H]2CC[C@@]4(C)[C@H](c5ccoc5)OC(=O)[C@H]5O[C@]54[C@]2(C)C(=O)C[C@@H]13	inactive
C#C[C@]1(O)CC[C@H]2[C@@H]3CCc4cc(OC5CCCC5)ccc4[C@H]3CC[C@@]21C	inactive
